Test results as given in ChEMBL document CHEMBL4513216, “Probing the Open Global Health Chemical Diversity Library for Multistage-Active Starting Points for Next-Generation Antimalarials” (ACS Infect Dis, 2020).
The whole screen tested about 68,000 compounds, of which about 2,700 (4%) showed an effect of 50% or more. This excerpt belongs to a sample that is enriched for strong results.

test system: Plasmodium berghei; experiment: Screen against P. berghei liver stage (PbLuc), transformed with Luciferase, at 2uM; type: functional, HepG2; conditions: tested at 2 uM

| SMILES | INHIBITION [%] |
| --- | --- |
| Cc1csc(CNC(=O)NC(C)c2ccc3c(c2)OCCO3)n1 (centres undefined) | 39.83 |
| CS(=O)(=O)NCC1CCCN(C(=O)Nc2ccccc2F)C1 (centres undefined) | -5.61 |
| Fc1cccc(Cl)c1Cn1ncnc1CSCCN1CCCC1 | 2.76 |
| CCS(=O)(=O)Nc1cnn(Cc2cccc(C)c2)c1 | 52.95 |
| CC(C(=O)NCc1ccnc(N2CCN(C)CC2)c1)n1cccn1 (centres undefined) | 53.12 |
| CN(Cc1ccccc1CN1CCCC1)C(=O)c1c[nH]c(=O)[nH]1 | 0.31 |
| Cc1ccc(C(=O)N2C[C@H]3CN(Cc4csc(C)n4)C[C@H]3C2)cn1 | 5.38 |
| C=c1ccoc1=C1NN=C(CNC2CCCN(c3cccnn3)C2)O1 (centres undefined) | 7.01 |
| O=C(c1cnc(COc2ccccc2)nc1O)N1CCC(F)(F)CC1 | 10.91 |
| COc1cccc(CNCc2c(C)nn(C)c2N(C)C)c1 | -32.89 |
| CCS(=O)(=O)N1CCN(C)c2ncccc2C1 | 4.07 |
| CC(NC(=O)N1CCC2(C1)OCCO2)c1cccc(Cl)c1 (centres undefined) | 22.12 |
| Cc1ccc(C(=O)N2CCN(Cc3ccsc3)CC2)n1C | 43.52 |
| Cc1ccc(C)c(OCc2cc(C(=O)N(C)Cc3cnn(C)c3)no2)c1 | 28.17 |
| CC1Cc2cc(-c3cncn3CC(=O)NC(C)(C)C)ccc2N1C (centres undefined) | 37.4 |
| O=C1COC2(COCCN(c3ccccn3)C2)CN1c1cccc(F)c1 (centres undefined) | 16.2 |
| Cc1ncsc1COC(=O)c1cccc2c1OCCO2 | 38.1 |
| O=C(NCCCOCC1CC1)Nc1cccnc1N1CCOCC1 | 61.57 |
| CC(C)N(CCO)C(=O)C1CCC(=O)N(CCc2cccc(F)c2)C1 (centres undefined) | 66.74 |
| COc1ccc(-c2cc3nn(CC(=O)NC(C)C)c(=O)n3c(C)n2)cc1 | 22.96 |
| Cc1cc(C)c(N(CC(O)CNCc2ccccc2)S(C)(=O)=O)c(C)c1 (centres undefined) | 25.73 |
| CC(C)c1ncncc1C(=O)N1CCCN(Cc2cccs2)CC1 | 8.37 |
| Cc1cc(CN(C)C(=O)CN2CCCC2=O)no1 | 51.36 |
| Cc1cccc(CN2CCc3[nH]nc(C(=O)N(C)C)c3C2)n1 | -25.31 |
| O=C(C1CNCCO1)N1CCCC(c2ccccc2)(c2ccccc2)C1 (centres undefined) | 42.2 |
| O=C(CCN1CCCCC1)N1CCC(Cc2ccc(CO)cc2)C1 (centres undefined) | 50.61 |
| CS(=O)(=O)c1cn[nH]c1C1CCCN1C(=O)c1cccnc1 (centres undefined) | 10.3 |

| SMILES | INHIBITION [%] |
| --- | --- |
| Fc1ccc(N2CCCN(Cc3ccc(-c4cc[nH]n4)o3)CC2)cc1 | -62.99 |
| CCN1CC2(CCC1=O)CCN(Cc1cccc(OC(F)F)c1)CC2 | -1.38 |
| CC(C)(NCC(=O)NCCC#N)c1ccc2c(c1)OCCO2 | -9.66 |
| CC(C)COCC1CN(Cc2cnn(C)c2)Cc2ncn(C)c21 (centres undefined) | 79.02 |
| O=C([C@@H]1COC[C@H]2CN(c3ccncn3)C[C@H]21)N1CCCCO1 | 40.64 |
| Cc1nc(N2CCC(CN3CCCC3)CC2)c2cnn(C)c2n1 | 7.08 |
| Cc1ccc(CN(C(=O)NC2CCS(=O)(=O)C2)C2CC2)o1 (centres undefined) | 1.88 |
| CC1CN(C(=O)Nc2cc(C(F)(F)F)c[nH]c2=O)CC(C)(C)O1 (centres undefined) | 51.31 |
| CCN(CC)CCn1c(NC(=O)c2scnc2C)nc2ccccc21 | -34.06 |
| CN(Cc1c(F)cccc1Cl)C(=O)Cn1cnc(C#N)n1 | -6.73 |
| CC(C)(C)c1nnc(CN2CCCC2Cn2cncn2)o1 (centres undefined) | -13.06 |
| CSc1nsc(NC(=O)c2cc(C3CC3)nn2C)n1 | -11.3 |
| COc1ccc2nnc(CCC(=O)Nc3nc4c(s3)CCC4)n2n1 | 58.29 |
| COCCNC(=O)N1CCN(C(C)C(=O)NC(C)C)CC1 (centres undefined) | 21.22 |
| Cc1nn(C)c(N(C)C)c1CNC(C)COc1ccc(F)cc1F (centres undefined) | 25.03 |
| Cc1nnc(N2CCOC(C)(C(=O)NC3CCCC3)C2)c2ccccc12 (centres undefined) | 51.88 |
| Cc1nc(CNC(=O)NCCc2ccc(N(C)C)cc2)cs1 | 12.88 |
| CNC(=O)C(C)CNC(=O)c1coc(COc2cccc(F)c2F)n1 (centres undefined) | 16.32 |
| O=C(C1CCC1)N1CCC2(CC1)OCCO2 | 11.87 |
| O=C1CCCC2=C1C(c1ccccc1Cl)C1C(=O)NN=C1N2 (centres undefined) | 31.66 |
| CC(C)NC(=O)CN1CCC(c2cccc(F)c2)C1 (centres undefined) | 28.33 |
| Cn1cc(CN2CCCC(CCc3ccccc3C(F)(F)F)C2)cn1 (centres undefined) | 24.55 |
| Cc1ccc(C2CN(C(=O)NCc3nnc4ccccn34)CCO2)o1 (centres undefined) | 26.03 |
| Cc1nn(C)c(N2CCOCC2)c1CNCC1CCS(=O)(=O)C1 (centres undefined) | 5.17 |
| O=C(N1CCCC1)N1CCOCC2(C1)CN(c1ccccc1)C(=O)CO2 (centres undefined) | 56.38 |
| Cc1nc(C(C)C)sc1C(=O)NS(=O)(=O)c1ccc(C#N)cc1 | 36.12 |
| CC(=O)N1N=C(c2cccs2)OC1C(=O)Nc1ccc(C(C)C)cc1 (centres undefined) | 19.09 |
